# From PubChem BioAssay
# GLP1R cytotox: qHTS of GLP-1 Receptor Inverse Agonists: Cytotox Screen; HEK293 cAMP-luciferase reporter cells, luminescence, 24 h; Potency, µM (top dose mostly 38.3 µM), inactives show at the highest dose activity change, negative = inhibition, actives largely listed as inhibitors; hit rate 0.13% among 410,000; AID 624418, 2012;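 also: loss of luciferase light is scored as toxicity; % is scaled to controls: 0 for no effect and ±100 for the full control effect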
#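 Quantitative HTS format, 1536 wells, 200 cells/uL seeded. Compounds: 23 nL, 24 h, 37 °C. Detection: luciferase reagent, luminescence at 12 min RT; decreased signal taken as cytotoxic.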
# GLP-1R agonist: qHTS of GLP-1 Receptor Agonists; hit rate 0.007% among 380,000; HEK293 GLP-1R CRE-luciferase, luminescence, 4-6 h; cells express a hypersensitive GLP-1R form; Potency, µM (titrated, usually from 45.6 µM), for inactives: top-dose activation, actives largely listed as activators; also: % of control where 0% means no effect
# Target sequence (P43220 whole entry, looked up): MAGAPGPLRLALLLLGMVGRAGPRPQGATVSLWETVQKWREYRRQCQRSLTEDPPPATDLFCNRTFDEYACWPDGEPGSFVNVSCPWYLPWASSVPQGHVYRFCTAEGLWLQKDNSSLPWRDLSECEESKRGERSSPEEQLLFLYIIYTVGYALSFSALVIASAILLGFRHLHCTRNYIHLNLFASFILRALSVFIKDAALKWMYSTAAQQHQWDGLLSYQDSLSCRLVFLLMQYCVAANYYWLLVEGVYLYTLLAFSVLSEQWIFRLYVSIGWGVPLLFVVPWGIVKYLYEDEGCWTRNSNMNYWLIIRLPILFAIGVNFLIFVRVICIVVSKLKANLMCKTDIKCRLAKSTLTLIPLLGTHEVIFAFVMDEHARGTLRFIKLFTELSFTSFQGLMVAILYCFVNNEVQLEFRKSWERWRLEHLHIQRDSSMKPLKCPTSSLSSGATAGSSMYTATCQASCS
# GLP1R inv ag: qHTS of GLP-1 Receptor Inverse Agonists (Inhibition Mode); Glucagon-like peptide 1 receptor (Homo sapiens), P43220; HEK293 GLP-1R CRE-luciferase, luminescence, 24 h; GLP-1R form is constitutively active; Potency, µM (series often up to 38.3 µM), for the others: top-dose activity change, negative = inhibition, hits mostly inhibitors; hit rate 1.6% among 410,000; AID 624417, 2012; also: % is scaled to controls: 0 for no effect and ±100 for the full control effect; nearly all actives have a fitted effect of over 55% in size
#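 Assay principle: reduced luminescence from a cAMP-responsive reporter in HEK293 cells co-expressing a constitutively active GLP-1R. Conditions: 24 hr compound incubation, 37 deg C, 5% CO2.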
# BRCA1 expr up: qHTS Assay to Identify Small Molecule Activators of BRCA1 Expression; Potency, µM (series often up to 46.1 µM), without a hit: at the top dose activation, usual class: activators; hit rate 1.1% among 380,000; MCF7-BRCA1-FFLuc reporter, luminescence, 48 h; response scale: scaled: vehicle 0%, 10 µM genistein 100%; AID 624202, 2012; also: nearly all actives have a fitted effect of over 80% in size
#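 Cells: MCF7-BRCA1-FFLuc, 2000/well. Exposure: 48 h, 37 °C, 5% CO2. Read: luminescence, 15 min post-substrate. Controls: genistein 10 microM (maximal activation), DMSO (neutral).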
# * = called active by the depositor; ? = inconclusive; nt = no result given; [ ] = another dose, or the depositor's remark. This is a sample that favours compounds with a hit; in the whole collection about 2.6% have one here. Calls follow the shape of the dose curve; as a rule, active = well fitted curve in the direction sought with a large enough effect; inconclusive = small, poorly fitted or top-dose-only effect, or another doubt; inactive = no such curve, though single readings can be large; an effect the other way counts as inactive or inconclusive. Potency is read from the fitted curve at half-maximal effect.
SMILES,GLP1R cytotox,GLP-1R agonist,GLP1R inv ag,BRCA1 expr up
CCOC(=O)c1cc(-c2ccccc2)n(CCC(=O)Nc2ccc(C(F)(F)F)cc2)c1C,?,nt,7.1µM*,nt
Cn1c2ccccc2c2cnn(CC(=O)Nc3ccccc3F)c(=O)c21,3%,-1%,8%,24%
O/N=C(/c1ccc(Cl)cc1)C1CC1c1ccccc1 (centres undefined),2%,?,?,5%
CCCCn1c(-c2cccs2)nc2nc3ccccc3nc21,53%,14%,1%,-48%
O=C(CSc1nc2c([nH]c3ccccc32)c(=O)n1-c1cccc(Cl)c1)N1CCc2ccccc21,-2%,-3%,-13%,-22%
CC(C)Cc1cc(C(=O)NCc2cccs2)no1,0%,-3%,?,13µM*
Cc1noc(Cn2c(=O)c3ccccc3n(CC(=O)Nc3cc(Cl)ccc3C)c2=O)n1,1%,nt,11%,nt
COc1ccccc1N1CCN(S(=O)(=O)c2cc(-c3cc(C)no3)ccc2C(C)C)CC1,-9%,5%,1µM*,1%
CN(C)S(=O)(=O)c1cccc(NC(=S)NC2CCCCC2)c1,-6%,4%,11µM*,-1%
O=C(Nc1ccccc1N1CCCCC1)C1CCN(S(=O)(=O)c2ccccc2C(F)(F)F)CC1,-5%,8%,7.9µM*,-44%
CCN(CC)S(=O)(=O)c1ccc2c(c1)c(=O)c(C(=O)N1CCN(c3cccc(C)c3)C(C)C1)cn2C (centres undefined),-9%,-3%,-2%,0%
COCCN=c1scc(-c2ccccc2)n1/N=C/c1c[nH]c2ccccc12,-9%,14%,4µM*,59%
CCN1CCN(c2ncnc3c2c(-c2ccccc2)cn3-c2ccc(F)cc2)CC1,3%,4%,-6%,-14%
CCOc1cccc(/C=C(/C#N)c2nc3ccccc3[nH]2)c1OCC(=O)O,1%,-4%,21%,-10%
CCNC(=O)C1CCCN(C(=O)c2ccc(F)c(Cl)c2)CC1 (centres undefined),-6%,1%,16%,11%
CCOc1ccc(NC(=O)C2C3CC/C=C\CCC32)cc1 (centres undefined),-6%,5%,-27%,47%
CC(=O)Nc1nc(-c2ccccc2)c(-c2ccccc2)s1,nt,nt,nt,-3%
O=C(COc1ccc(F)cc1)Nc1nc2c(s1)CCCC2,-18%,0%,?,13µM*
C/C(=C\C(=O)c1ccc(Br)cc1)Nc1ccc(Cl)cc1,2%,9%,?,2.8µM*
CCOC(=O)N1CCC(N(CCN(C)C)C(=S)Nc2cccc(SC)c2)CC1,1%,5%,5.6µM*,0%
COc1ccccc1C1CC(c2ccccc2)=NN1C(=O)c1ccccc1 (centres undefined),?,-4%,8.9µM*,-41%
CCOC(=S)SCC(=O)Nc1nc(-c2ccc(Br)cc2)cs1,5µM*,-4%,0%,-72%
COc1ccccc1C(=O)Nn1cnc2ccccc2c1=O,-10%,-3%,5%,10µM*
c1cncc(C2SCCCS2)c1,1%,4%,7%,-1%
O=C(CNC(=O)C1CCCCC1)OCc1ccccc1,nt,nt,nt,1%
SMILES,GLP1R cytotox,GLP-1R agonist,GLP1R inv ag,BRCA1 expr up
N/C(=N\OC(=O)COc1ccc(Br)cc1Cl)c1ccccn1,65%,-6%,10µM*,3%
Cn1c(=O)c2c(-c3ccccc3Cl)n(-c3cc(Cl)ccc3O)cc2n(C)c1=O,-4%,nt,4%,nt
COc1ccc(CCn2c(=S)[nH]c(=O)c3nccnc32)cc1OC,nt,nt,nt,3%
CC1=C(C(=O)Nc2cccnc2)C(c2cccc(F)c2)n2nc(SCc3ccccc3)nc2N1 (centres undefined),-6%,0%,10%,4%
COc1ccc(OCc2cc(-c3ccc(Cl)cc3)no2)cc1,-3%,16%,30%,21%
COc1ccccc1/C=N/Nc1nncc2ccccc12,-18%,16%,25%,10µM*
Cc1ccc(CN=C2Nc3ccccc3CS2)cc1,3%,-1%,?,?
COc1ccccc1OCc1cc(C(=O)N2CCN(C)C(c3ccccc3)C2)no1 (centres undefined),3%,10%,?,10µM*
Cc1ccc(Cn2nnnc2CN2CCC(c3nc4ccc(Cl)cc4[nH]3)CC2)cc1,15%,-13%,11µM*,-61%
CCOC(=O)c1noc2ncnc(N3CCN(c4ccccc4OC)CC3)c12,?,nt,?,-3%
O=C(COC(=O)[C@@H]1CCCN1C(=O)c1cccs1)Nc1cccc([N+](=O)[O-])c1,3%,17%,19%,-8%
CC1CCC(NC(=O)C2COc3ccccc3O2)CC1 (centres undefined),0%,9%,-29%,10µM*
COc1ccc(C2=NC3(CCCCCC3)N(CC(=O)Nc3cccc(Cl)c3)C2=O)cc1,-26%,nt,11µM*,nt
Cc1cccc(C(=O)Oc2ccc(/C=N/NC(=O)c3ccncc3)cc2)c1,-2%[0.307 µM],-20%,2%[0.307 µM],0%
Nc1ccc(NC(=O)NC2CCCCC2)cc1[N+](=O)[O-],-20%,3%,-15%,4µM*
Cc1cc(C)c2c(CN(C)Cc3ccccc3)cc(=O)oc2c1,16%,?,?,13µM*
Cc1ccc(CNC(=O)C2CCN(S(=O)(=O)c3c(C)noc3/C=C/c3ccccc3F)CC2)o1,0%,nt,3%,nt
Cc1ccc(/C=C/c2onc(C)c2S(=O)(=O)N2CCC(C(=O)N3CCCCC3)CC2)cc1,-6%,-1%,?,-55%
Cc1nc2c(-c3ccc(F)cc3)cnn2c(N)c1-c1ccccc1,3%,-5%,0.89µM*,4%
O=C(NCCc1ccccc1F)c1ccc2c(c1)OCCO2,15%,-3%,0.89µM*,-43%
COc1cc(CNCc2ccccc2Cl)ccc1OCC(=O)NC1CCCCC1,-26%,13%,10µM*,-14%
CCCN(C(=O)Cn1nc(Cc2ccncc2)c2ccccc2c1=O)c1ccccc1C,-5%,nt,-2%,nt
COc1ccc(CNc2nc(-c3ccc(OC)cc3)cc(C(F)(F)F)n2)cc1,31%,-1%,6.3µM*,-27%
CCC(=O)N1c2ccccc2CC1C(=O)NCc1cc(Br)ccc1OC (centres undefined),0%,nt,-5%,nt
OC(CN1CCOCC1)c1ccc(F)cc1 (centres undefined),1%,7%,7%,-24%
O=C(/C=C/c1ccc(OCc2cccc(Cl)c2)cc1)N1CCOCC1,-12%,3%,6.3µM*,20%
Fc1ccc(-n2cc(-c3ccccc3)c3c(N4CCOCC4)ncnc32)cc1,-3%,7%,?,-43%
O=C(Cc1cccc(C(F)(F)F)c1)NCC(c1ccco1)N1CCCCC1 (centres undefined),-2%,2%,?,-9%
